The target of experiment [1] is Calcium and integrin-binding protein 1 (Homo sapiens) (UniProt Q99828). The experiment can be described thus: Primary qHTS for Identification of Calcium Integrin Binding Protein 1 (CIB1) Competitor (AID 1508620).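 Also: GST tagged CIB1 binding a fluorescein labelled alphaIIb integrin peptide tracer; top concentration of the series differs between compounds; % is scaled to controls: 0 for no effect and ±100 for the full control effect.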 The method in brief:
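CIB1-GST (1 uM final) and compound incubated 15 min at room temperature before adding FITC-alphaIIb peptide tracer (100 nM final). Competition for binding read by fluorescence polarization (ex 480, em 540) after another 15 min at room temperature.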
For orientation: Quantitative high-throughput screening tests each substance at several concentrations.

The nature of experiment [2]: Primary qHTS for inhibitors of nuclear receptor binding SET domain protein 2 (NSD2) in an isogenic RCH-ACV NSD2 p.E1099K mutant (9B) (AID 1645876). Also: nearly all actives have a fitted effect of over 70% in size. Also: potency is read from the fitted curve at half-maximal effect. As to activity change, negative = viability loss: % is scaled to controls: 0 for no effect and ±100 for the full control effect.
In experiment [3] the target is Cytochrome P450 2C9 (Homo sapiens) (UniProt P11712). The experiment can be described thus: Cytochrome P450 family 2 subfamily C member 9 (CYP2C9) small molecule antagonists: luciferase biochemical (cell-free) qHTS assay (AID 1645842; active = well fitted curve in the direction sought with a large enough effect in the repeat runs; an effect the other way counts as inactive or inconclusive; also: potency is read from the fitted curve at half-maximal effect; nearly all actives have a fitted effect of over 55% in size). The method in brief:
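P450-Glo CYP2C9 system: proluciferin substrate with enzyme in mix containing 0.4% BSA, 10 min at room temperature, then NADPH regeneration solution added and incubated 1 h at 37C. Detection reagent stopped reaction; luminescence read after 20 min as RLU.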

The target of experiment [4] is N-terminal Xaa-Pro-Lys N-methyltransferase 1 (Homo sapiens) (UniProt Q9BV86). The experiment can be described thus: Confirmatory qHTS for Inhibitors of N-terminal methyltransferase 1 (NTMT1): MTaseGlo Assay (AID 1645874). Also: nearly all actives have a fitted effect of over 65% in size. Also: potency is read from the fitted curve at half-maximal effect. The method in brief:
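MTase-Glo luminescence measured SAH formed by 125 nM NTMT1 from 100 uM SAM and 1 uM SPKRIA peptide over 30 min at room temperature, following 15 min compound preincubation. Percent inhibition against no-enzyme and DMSO controls gave 4-parameter Hill fits.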

In experiment [5] the target is Cytochrome P450 2D6 (Homo sapiens) (UniProt P10635). The experiment in a line: Cytochrome P450 family 2 subfamily D member 6 (CYP2D6) small molecule antagonists: luciferase biochemical (cell-free) qHTS assay (AID 1645840; active = well fitted curve in the direction sought with a large enough effect in the repeat runs; an effect the other way counts as inactive or inconclusive; also: potency is read from the fitted curve at half-maximal effect; nearly all actives have a fitted effect of over 55% in size). The method in brief:
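P450-Glo CYP2D6 system: proluciferin substrate converted by enzyme to luciferin, read by luminescence proportional to activity. Enzyme-substrate mix with compound 10 min at room temperature, then NADPH regeneration 1 h before detection reagent.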

Potency and activity change, negative = viability loss data for 18 compounds are collected here from PubChem BioAssay (NCATS).

Inconclusive results are not listed. Calls of active or inactive are those of the source. Unless noted, calls follow the shape of the dose curve; as a rule, active = well fitted curve in the direction sought with a large enough effect; inconclusive = small, poorly fitted or top-dose-only effect, or another doubt; inactive = no such curve, though single readings can be large; an effect the other way counts as inactive or inconclusive.

Sequence of Cytochrome P450 2D6 (Homo sapiens) (P10635 whole entry, looked up): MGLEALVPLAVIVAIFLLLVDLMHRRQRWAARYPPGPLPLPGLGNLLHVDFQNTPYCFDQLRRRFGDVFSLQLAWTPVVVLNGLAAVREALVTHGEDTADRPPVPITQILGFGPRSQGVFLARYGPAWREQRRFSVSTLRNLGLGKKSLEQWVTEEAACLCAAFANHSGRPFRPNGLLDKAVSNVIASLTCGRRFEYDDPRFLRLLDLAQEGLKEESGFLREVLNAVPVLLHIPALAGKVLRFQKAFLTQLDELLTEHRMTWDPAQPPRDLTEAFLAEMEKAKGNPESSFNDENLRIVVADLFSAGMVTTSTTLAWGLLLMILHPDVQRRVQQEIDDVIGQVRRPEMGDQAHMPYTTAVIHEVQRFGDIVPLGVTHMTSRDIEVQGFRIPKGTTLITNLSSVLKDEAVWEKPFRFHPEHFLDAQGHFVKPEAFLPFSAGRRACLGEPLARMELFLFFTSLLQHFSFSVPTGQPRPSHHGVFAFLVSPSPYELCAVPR
Sequence of Cytochrome P450 2C9 (Homo sapiens) (P11712 whole entry, looked up): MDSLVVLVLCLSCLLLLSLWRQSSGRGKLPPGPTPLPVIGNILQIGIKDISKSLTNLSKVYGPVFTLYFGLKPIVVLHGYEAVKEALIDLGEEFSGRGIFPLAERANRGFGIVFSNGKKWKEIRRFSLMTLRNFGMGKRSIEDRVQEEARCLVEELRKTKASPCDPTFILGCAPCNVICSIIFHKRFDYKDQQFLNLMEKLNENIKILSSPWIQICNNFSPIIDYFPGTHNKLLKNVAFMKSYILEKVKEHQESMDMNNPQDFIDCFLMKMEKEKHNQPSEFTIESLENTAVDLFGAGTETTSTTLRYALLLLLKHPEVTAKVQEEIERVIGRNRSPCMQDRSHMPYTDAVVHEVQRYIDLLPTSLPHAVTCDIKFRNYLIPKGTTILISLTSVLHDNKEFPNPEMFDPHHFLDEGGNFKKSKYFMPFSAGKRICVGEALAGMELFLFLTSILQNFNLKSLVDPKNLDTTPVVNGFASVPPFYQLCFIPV
Sequence of Calcium and integrin-binding protein 1 (Homo sapiens) (Q99828 whole entry, looked up): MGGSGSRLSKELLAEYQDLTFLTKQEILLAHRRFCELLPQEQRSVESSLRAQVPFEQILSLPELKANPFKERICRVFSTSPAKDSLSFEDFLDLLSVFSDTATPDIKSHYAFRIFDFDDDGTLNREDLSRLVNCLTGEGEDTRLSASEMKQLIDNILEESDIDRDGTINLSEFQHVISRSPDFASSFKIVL
Sequence of N-terminal Xaa-Pro-Lys N-methyltransferase 1 (Homo sapiens) (Q9BV86 whole entry, looked up): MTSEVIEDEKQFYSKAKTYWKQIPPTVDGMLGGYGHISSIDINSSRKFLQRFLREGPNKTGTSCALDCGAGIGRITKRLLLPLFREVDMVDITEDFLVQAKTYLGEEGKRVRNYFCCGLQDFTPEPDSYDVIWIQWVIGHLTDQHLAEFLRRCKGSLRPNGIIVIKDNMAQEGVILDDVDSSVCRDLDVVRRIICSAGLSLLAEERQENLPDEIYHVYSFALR

With `COc1ccc(CCO[C@@H]2O[C@H](CO[C@@H]3OC[C@H](O)[C@H](O)[C@H]3O)[C@@H](O)[C@H](O)[C@H]2O)cc1`, the Potency entry in experiment [1] and in experiment [2] was “inactive” each time.
As to `COc1cc(N2CCC(N3CCN(C)CC3)CC2)ccc1Nc1ncc(Cl)c(-c2c[nH]c3ccccc23)n1`, the figures for the Potency in experiment [3], in experiment [4] and in experiment [2] were 19 µM (active), 55.5 µM (active) and 1.15 µM (active), respectively.
As to `O=C(CO)[C@@H](O)[C@H](O[C@@H]1O[C@H](CO)[C@H](O)[C@H](O)[C@H]1O)[C@H](O)CO`, the Potency result in experiment [1] and in experiment [2] was “inactive” throughout.
In the case of `Cc1cc(C(N)=O)ccc1-n1c(CCC(=O)O)ccc1-c1ccc(-n2ccnc2)cc1`, the values for the Potency in experiment [5] and in experiment [3] were 0.952 µM (active) and 3.38 µM (active), respectively. Further, the Potency result in experiment [2] is “inactive”.
As to `CC(=O)O[C@@H]1c2c(C)coc2C(=O)[C@@]23O[C@@H]2CC[C@H](C)[C@@]13C`, the Potency entry in experiment [1] and in experiment [2] was “inactive” each time.
Consider `C=CC/C=C\C/C=C\CCCCCCCc1cccc(O)c1C(=O)O`, for which, in experiment [2], the Potency entry was “inactive”.
As to `C[C@@H]1O[C@@H](O[C@@H]2[C@@H](O)[C@H](O[C@H]3CC[C@@]4(C)C(CC[C@]5(C)C4CC=C4[C@@H]6CC(C)(C)CC[C@]6(C(=O)O[C@@H]6O[C@H](CO)[C@@H](O)[C@H](O)[C@H]6O)CC[C@]45C)C3(C)C)O[C@H](C(=O)O)[C@H]2O)[C@H](O)[C@H](O)[C@H]1O` (stereo partly drawn), the Potency entry in experiment [1] is “inactive”. Besides, the activity change, negative = viability loss in experiment [2] is -9.85% [at 9.23 µM] (inactive).
Consider `OC[C@H]1O[C@@H](OCCc2ccc(O)cc2)[C@H](O[C@@H]2OC[C@](O)(CO)[C@H]2O)[C@@H](O)[C@@H]1O`, for which the Potency result in experiment [1] and in experiment [2] was “inactive” each time.
On to `COC(=O)C12C(=O)C(C)=C(O)C1(C)C(C)=CC1C3(CO)CCC(O)C(C)(C)C3CCC12C` (stereo not drawn), for which the Potency entry in experiment [1] and in experiment [2] was “inactive” in each case.
For `O=C(O[C@H]1[C@@H]2C=CO[C@@H](O[C@@H]3O[C@H](CO)[C@@H](O)[C@H](O)[C@H]3O)[C@@H]2[C@@]2(CO)O[C@@H]12)c1ccccc1`, the Potency entry in experiment [1] and in experiment [2] was “inactive” each time.
In the case of `COc1cc2c(cc1OC)-c1[nH]nc(Nc3cccc(F)c3)c1C2`, the values for the Potency in experiment [5] and in experiment [2] were 21.3 µM (active) and 0.0916 µM (active), respectively.
Turning to `CCOC(=O)C(CCc1ccccc1)NC1CSC(c2cccs2)CN(CC(=O)O)C1=O` (stereo not drawn), the Potency result in experiment [1] and in experiment [2] was “inactive” in each case.
For `CNC(=O)c1ccccc1Nc1cc(Nc2ccc(N3CCOCC3)cc2OC)ncc1C(F)(F)F`, the Potency in experiment [3] is 4.25 µM (active); in experiment [2], 2.9 µM (active). In experiment [4], the Potency result is “inactive”.
Turning to `O=C(O)/C=C/c1ccc(-c2ccc(O)c(C34CC5CC(CC(C5)C3)C4)c2)cc1`, the Potency in experiment [2] is 0.325 µM (active).
`C=C1C(OC(=O)/C(C)=C\C)[C@@]23CCC4[C@@](C)(CCC[C@@]4(C)C(=O)O)C2CC[C@H]1C3OC(C)=O` (stereo partly drawn): in experiment [2], the Potency entry was “inactive”.
As to `CCN(CC)CCN(Cc1ccc(-c2ccc(C(F)(F)F)cc2)cc1)C(=O)Cn1c(SCc2ccc(F)cc2)nc(=O)c2c1CCC2`, the Potency in experiment [5] was 9.52 µM (active); in experiment [3], 23.9 µM (active); in experiment [2] it was 2.9 µM (active).
For `CCC(C)/C=C(C)/C=C/c1cc2c(cn1)C(=O)C(C)(OC(C)=O)C(O)=C2Cl` (stereo not drawn), the Potency result in experiment [1] and in experiment [2] was “inactive” throughout.
For `Cc1cc(-c2cc(O)ccc2Cl)cc2nnc(Nc3ccc(OCCN4CCCC4)cc3)nc12`, the Potency in experiment [5] is 16.9 µM (active); in experiment [3] it was 12 µM (active); in experiment [2] it was 3.25 µM (active).
